# HCMV inh: human cytomegalovirus inhibition; 410,000 tested, 4.5% active; HFF cells, HCMV-luciferase reporter, 72 h; stronger effect = lower value; activity change, negative = inhibition, % at 57.5 µM; in the data active means activity change below about -60%; inconclusive means no clear call, values can overlap the other calls; inactive means above about -39%
#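 Human foreskin fibroblasts infected with luciferase-reporter HCMV at MOI 1 PFU/cell, compounds at two doses. Luciferase measured 72 h post infection; normalized to buffer-only basal and Salinomycin (10uM) controls.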
# MARV entry inh: Marburg virus entry inhibition; AID 540276; Marburg virus pseudotyped entry inhibition, cell reporter; 300,000 tested, 1.8% active; Potency, µM (series often up to 37.8 µM), actives largely listed as inhibitors; calls by dose curve; tested in HEK293 cells
# FMDV inh: blocks foot and mouth disease virus | Potency, µM (series often up to 57.9 µM), hits mostly inhibitors | 410,000 tested, 1.2% active | FMDV antiviral cell-based qHTS | AID 1159524; calls by dose curve; tested in HEK293T cells; further: read-out not given here; nearly all actives have a fitted effect of over 45% in size
# Lassa entry inh: Lassa virus entry inhibition; Lassa virus pseudotype entry inhibition, cell reporter; Potency, µM (series often up to 37.9 µM), most hits filed as inhibitors; 300,000 tested, 1.2% active; calls by dose curve; tested in HEK293 cells; further: nearly all actives have a fitted effect of over 50% in size
# A number is an active result; – = inactive; ? = inconclusive; · = not tested or not shown. Sampled rows, rich in hits. Any-hit rate of the full collection: about 6.2%.
SMILES,HCMV inh,MARV entry inh,FMDV inh,Lassa entry inh
CC(=O)N(Cc1cc(=O)[nH]c2ccccc12)c1ccccc1C,–,?,–,?
Cc1ccc(C(=O)NCc2ccncc2)cc1S(=O)(=O)Nc1cccc(C)c1C,–,·,–,·
Cc1cccc2sc(NC(=O)c3cccc(S(=O)(=O)N4CCc5ccccc54)c3)nc12,–,–,?,–
C=CCCCCCCCCCCC/C=C/C(O)COC(C)=O (stereo unspecified),·,·,–,·
COC(=O)C1=C(C)N(Cc2ccccc2)C(=NCCc2cccnc2)NC1c1ccccc1 (stereo unspecified),·,–,·,·
O=C(CC1C(=O)N(c2ccccc2)C(=O)N1CCC1=CCCCC1)Nc1ccc(F)cc1 (stereo unspecified),–,?,–,–
O=C(O)COc1ccc(OCCNC[C@H](O)COc2ccccc2)cc1,·,·,–,·
C[C@@]1(CO)[C@H](O)CC[C@@]2(C)[C@H]1CC[C@H]1C[C@@H]3C[C@@]12CC[C@]3(O)CO,·,0.52µM,–,?
Cc1ccc(C)c(N2CCN(S(=O)(=O)c3c(C)noc3/C=C/N(C)C)CC2)c1,–,13µM,?,?
CCc1ccc(CNC(=O)C2CCCN(c3nnc(C)c4c(C)n(-c5ccccc5)nc34)C2)cc1 (stereo unspecified),-108,·,?,–
C/C(=N\Nc1ncnc2sc(C)c(C)c12)c1ccccn1,-102,3.2µM,–,?
O=C1CC(N(CCc2ccccc2)C(=S)Nc2cc(Cl)ccc2Cl)C(=O)N1c1c(Cl)cccc1Cl (stereo unspecified),–,13µM,–,?
Cc1ccc(Cl)cc1N1CCN(C(=O)c2cn(C)c3ccc(S(=O)(=O)N4CCCC4)cc3c2=O)CC1,–,–,–,–
CCOc1cc(C(=O)N/N=C/c2ccsc2)cc(OCC)c1OCC,–,?,–,?
Cc1cc(NC(=O)Cc2ccccc2)c2ccccc2n1,-85.8,·,?,·
CCCCCCn1c(N2CCCC2)nc2c1c(=O)n(C)c(=O)n2C,–,?,28.2µM,–
COC(=O)C1=C(c2ccc3ccccc3c2)C[C@@H]2CC[C@H]1N2C,–,·,–,·
CC(C)(C)n1nc(C2CC2)c(Br)c1NC(=O)c1ccc(Cl)cc1,–,·,·,·
CCOC(=O)Nc1ccc2c(CN(C)Cc3ccc(F)cc3)cc(=O)oc2c1,-91.8,–,–,·
CCO[C@@H]1OC(C(=O)NCc2nc3ccccc3[nH]2)=C[C@H](C)[C@H]1CCCO,–,·,–,·
CN(/N=C/c1ccc(Cl)cc1Cl)c1ncc(Cl)cc1C(F)(F)F,–,·,–,·
COc1cccc(-c2cn3nc4c(nc3n2)CCCC4)c1,·,?,–,?
CCCCn1nc(C(=O)Nc2ccccc2N2CCCC2)c2ccccc2c1=O,–,–,–,?
COc1cc(N2CCN(C(C)C)CC2)ccc1Nc1nc(Nc2ccc(F)cc2C(N)=O)c2cc[nH]c2n1,·,·,·,25µM
O=C1OC(Nc2ccc3c(c2)OCO3)c2ccccc21 (stereo unspecified),-97,–,?,–
SMILES,HCMV inh,MARV entry inh,FMDV inh,Lassa entry inh
COc1ccc(C2c3[nH]c4ccc(OC)cc4c3CCN2C(=O)Nc2ccccc2)cc1 (stereo unspecified),-89,·,?,?
COc1ccccc1N1CCN(S(=O)(=O)c2ccccc2F)CC1,–,–,–,–
Cc1cccc(NC(=S)N(CCc2ccncc2)C(C)C)c1C,–,?,–,–
CCOC(=O)[C@]12CCC=C1N(CCC1=CCCCC1)C(=O)[C@H](CC(=O)NCc1cccc3ccccc13)C2,–,·,–,·
Clc1ccccc1-c1nc2c(NCc3ccccc3)nccc2[nH]1,–,·,·,·
CCOC(=O)c1ccc(N2C(=O)c3[nH]nc(-c4ccccc4)c3C2c2ccc(CC)cc2)cc1 (stereo unspecified),-105,?,?,?
O=C(N/N=C/c1ccc2c(c1)OCO2)c1ccc(NC(=O)c2ccc(F)cc2)cc1,-86,–,–,–
N#Cc1c(C(F)(F)F)cc(=O)n2c1[nH]c1ccccc12,-96,?,–,?
COC(=O)c1c(OCc2cccnc2)cc(=O)n2c1CCN(C(=O)c1ccc(OC)c(F)c1)CC2,·,·,–,·
CCOCc1cc(CN2CCN(c3cccc(Cl)c3)CC2)c(O)c2ncccc12,-100.2,?,–,?
COc1ccc(/C=C/C(=O)NCC2Cc3cccc(-c4nc(C)cnc4C)c3O2)cc1OC (stereo unspecified),·,·,–,·
O=C(Nc1cccc(S(=O)(=O)C(F)F)c1)c1ccc(S(=O)(=O)N2CCCCC2)cc1,?,?,28µM,?
CC(=O)Nc1ccccc1OCC(=O)c1cc(C)n(Cc2cccs2)c1C,-94,?,?,–
COc1ccc(C(=O)O)cc1N1C(=O)Nc2ccccc2N1O,–,·,–,·
Cc1ccn2c(Nc3ccc4c(c3)OCO4)c(-c3ccccn3)nc2c1,-98,?,?,?
NC(Cc1ccc(O)cc1)C(=O)NN=Cc1ccc(N(CCCl)CCCl)cc1 (stereo unspecified),–,1.26µM,–,3.98µM
COc1cc(/C=C/C(=O)c2ccc(C)cc2)ccc1OCC#N,–,?,?,10µM
COc1ccc(-c2cc(CNC(=O)CCl)on2)cc1,-63,?,?,?
COc1ccc(CN2CCCN(CC(=O)Nc3cc(C)ccc3C)S2(=O)=O)cc1,–,·,–,–
Cc1cc(C)cc(-n2c(SCC(N)=O)nc3c([nH]c4ccccc43)c2=O)c1,-71.4,·,–,?
Cc1ccc(-c2noc(CCCC(=O)NC3CCCC3)n2)cc1,-79.8,?,–,–
C=C(C)Cn1c(SCC(=O)c2ccc(OC)cc2)nc2sc3c(c2c1=O)CCCC3,–,–,–,?
O=C(/C=C/Nc1ccc(Br)cc1F)c1ccccc1,–,1.26µM,?,1.58µM
COc1ccc(C2/C(=C(/O)c3ccccc3)C(=O)C(=O)N2CCO)cc1 (stereo unspecified),–,–,–,–
Cc1ccc(C(=O)CN2C(=O)c3ccccc3S2(=O)=O)cc1,-88,?,14µM,?
SMILES,HCMV inh,MARV entry inh,FMDV inh,Lassa entry inh
COc1cc(C2CC(=O)c3c([nH]c(C(=O)OC4CCCC4)c3C)C2)cc(OC)c1OC (stereo unspecified),-98,?,?,?
CCC(O)CNC(=O)NC(=C(Cl)Cl)c1ccc(C)c(F)c1 (stereo unspecified),-80.5,·,?,·
CCOC(=O)c1ccc(NC(=O)c2cnc(N3CCCC3)nc2C)cc1,–,·,?,–
CC(=O)c1c(O)c(C)c(O)c2c1OC1=CC(=O)[C@H](C(C)=O)C(=O)[C@]12C,·,–,·,·
COc1ccc(Cn2c(=O)oc3ccc(C)cc32)cc1OC,-95,?,?,?
COC(=O)c1ccc(Cn2c(C)c(C(=O)NCc3cccc([N+](=O)[O-])c3)sc2=O)o1,–,·,–,·
Cc1ccc(Cn2cnc3ccccc32)cc1C,-63,–,?,–
CNc1nc(OC)nc(N(C#N)CN2C(=O)c3ccccc3S2(=O)=O)n1,–,?,?,–
CCOC(=O)c1ccc(N2C(=O)c3n[nH]c(-c4ccco4)c3C2c2ccc(O)c(OC)c2)cc1 (stereo unspecified),–,?,?,–

# Source: PubChem BioAssay
